In ChEMBL document CHEMBL5724796, “Tm Shift (DSF) assay results for EUbOPEN Chemogenomics Library” (2024):

Assays:
Conditions in all cases: Compound concentration 20.0 uM
[1] = biological target: Tyrosine-protein kinase ABL1 (Homo sapiens) (UniProt P00519)
[2] = biological target: Bromodomain-containing protein 4 (Homo sapiens) (UniProt O60885)
[3] = biological target: Cyclin-dependent kinase 2 (Homo sapiens) (UniProt P24941)
[4] = biological target: Casein kinase I isoform delta (Homo sapiens) (UniProt P48730)
Chain of Casein kinase I isoform delta (Homo sapiens) (P48730 whole entry, looked up, canonical isoform): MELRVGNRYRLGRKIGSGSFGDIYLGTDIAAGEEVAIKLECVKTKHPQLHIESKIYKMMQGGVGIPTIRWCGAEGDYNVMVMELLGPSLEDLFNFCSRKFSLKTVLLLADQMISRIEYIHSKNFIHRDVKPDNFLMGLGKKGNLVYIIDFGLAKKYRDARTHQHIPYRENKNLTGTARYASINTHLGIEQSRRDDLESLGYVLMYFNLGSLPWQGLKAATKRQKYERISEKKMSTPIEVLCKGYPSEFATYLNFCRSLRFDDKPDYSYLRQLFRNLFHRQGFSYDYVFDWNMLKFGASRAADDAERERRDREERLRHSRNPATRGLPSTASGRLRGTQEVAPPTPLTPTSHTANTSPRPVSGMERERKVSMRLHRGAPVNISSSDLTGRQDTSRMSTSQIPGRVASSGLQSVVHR

[5] = biological target: Glycogen synthase kinase-3 beta (Homo sapiens) (UniProt P49841)
Chain of Glycogen synthase kinase-3 beta (Homo sapiens) (P49841 whole entry, looked up): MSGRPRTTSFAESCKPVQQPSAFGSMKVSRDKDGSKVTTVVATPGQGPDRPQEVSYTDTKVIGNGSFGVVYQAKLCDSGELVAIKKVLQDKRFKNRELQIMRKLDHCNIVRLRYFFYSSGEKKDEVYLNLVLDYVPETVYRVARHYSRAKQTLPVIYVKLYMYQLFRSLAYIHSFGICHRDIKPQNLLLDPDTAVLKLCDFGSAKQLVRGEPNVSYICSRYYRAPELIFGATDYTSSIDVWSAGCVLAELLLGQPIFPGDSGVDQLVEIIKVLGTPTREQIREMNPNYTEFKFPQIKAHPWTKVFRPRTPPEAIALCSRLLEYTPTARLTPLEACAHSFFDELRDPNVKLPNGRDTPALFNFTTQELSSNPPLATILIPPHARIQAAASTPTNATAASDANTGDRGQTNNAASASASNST

[6] = biological target: Mitogen-activated protein kinase 1 (Homo sapiens) (UniProt P28482)
Chain of Mitogen-activated protein kinase 1 (Homo sapiens) (P28482 whole entry): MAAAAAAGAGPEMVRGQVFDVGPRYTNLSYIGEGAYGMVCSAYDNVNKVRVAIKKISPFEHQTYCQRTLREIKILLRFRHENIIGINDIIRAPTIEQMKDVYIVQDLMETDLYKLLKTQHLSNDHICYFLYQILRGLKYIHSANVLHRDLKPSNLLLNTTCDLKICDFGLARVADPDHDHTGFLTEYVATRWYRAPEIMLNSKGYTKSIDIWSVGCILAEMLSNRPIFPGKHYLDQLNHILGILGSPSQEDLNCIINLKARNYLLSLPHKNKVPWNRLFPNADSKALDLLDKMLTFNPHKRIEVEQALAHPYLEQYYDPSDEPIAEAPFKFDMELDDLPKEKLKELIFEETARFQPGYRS

[7] = biological target: T1, Aurora kinase A (Homo sapiens) (UniProt O14965)
T1 sequence (whole entry): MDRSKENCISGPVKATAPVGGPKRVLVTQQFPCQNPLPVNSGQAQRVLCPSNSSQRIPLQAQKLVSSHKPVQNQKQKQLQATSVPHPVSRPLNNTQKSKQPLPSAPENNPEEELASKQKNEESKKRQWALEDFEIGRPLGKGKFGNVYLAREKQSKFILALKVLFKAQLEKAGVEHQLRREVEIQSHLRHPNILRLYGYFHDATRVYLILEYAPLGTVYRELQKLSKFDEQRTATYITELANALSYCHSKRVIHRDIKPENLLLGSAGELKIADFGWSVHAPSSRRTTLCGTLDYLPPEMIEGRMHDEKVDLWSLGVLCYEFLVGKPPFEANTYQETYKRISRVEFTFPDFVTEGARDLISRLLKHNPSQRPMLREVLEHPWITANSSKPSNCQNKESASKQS

[8] = biological target: T2, Transcription intermediary factor 1-alpha (Homo sapiens) (UniProt O15164)
T2 sequence (whole entry): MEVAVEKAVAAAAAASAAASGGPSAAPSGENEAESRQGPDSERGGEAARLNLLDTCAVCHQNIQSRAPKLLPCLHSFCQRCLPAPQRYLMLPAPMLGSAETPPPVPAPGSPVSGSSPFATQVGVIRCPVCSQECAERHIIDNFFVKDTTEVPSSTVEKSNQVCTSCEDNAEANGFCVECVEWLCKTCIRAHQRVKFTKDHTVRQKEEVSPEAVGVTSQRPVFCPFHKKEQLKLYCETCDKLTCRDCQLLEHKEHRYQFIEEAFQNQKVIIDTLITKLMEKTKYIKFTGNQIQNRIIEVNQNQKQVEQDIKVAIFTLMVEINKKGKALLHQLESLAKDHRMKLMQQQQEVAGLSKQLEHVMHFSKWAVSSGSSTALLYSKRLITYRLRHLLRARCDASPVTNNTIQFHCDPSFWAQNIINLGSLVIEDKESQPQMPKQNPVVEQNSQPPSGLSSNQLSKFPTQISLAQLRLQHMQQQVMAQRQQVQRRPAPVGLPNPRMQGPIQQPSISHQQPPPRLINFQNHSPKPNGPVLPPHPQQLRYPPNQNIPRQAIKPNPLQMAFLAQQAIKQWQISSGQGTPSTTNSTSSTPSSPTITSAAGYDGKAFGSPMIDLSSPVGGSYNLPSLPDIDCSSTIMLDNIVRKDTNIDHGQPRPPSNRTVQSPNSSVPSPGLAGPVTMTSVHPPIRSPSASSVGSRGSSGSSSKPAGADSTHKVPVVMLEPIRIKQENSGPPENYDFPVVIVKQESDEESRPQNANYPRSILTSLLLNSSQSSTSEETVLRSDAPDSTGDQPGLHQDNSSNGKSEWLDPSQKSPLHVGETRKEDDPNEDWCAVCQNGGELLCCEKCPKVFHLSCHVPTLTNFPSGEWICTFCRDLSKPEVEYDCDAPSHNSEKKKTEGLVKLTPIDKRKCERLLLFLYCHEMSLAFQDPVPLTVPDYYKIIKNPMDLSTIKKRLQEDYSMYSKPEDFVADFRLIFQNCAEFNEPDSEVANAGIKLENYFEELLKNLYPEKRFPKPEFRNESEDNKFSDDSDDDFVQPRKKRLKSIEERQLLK

Chain of Tyrosine-protein kinase ABL1 (Homo sapiens) (P00519 whole entry): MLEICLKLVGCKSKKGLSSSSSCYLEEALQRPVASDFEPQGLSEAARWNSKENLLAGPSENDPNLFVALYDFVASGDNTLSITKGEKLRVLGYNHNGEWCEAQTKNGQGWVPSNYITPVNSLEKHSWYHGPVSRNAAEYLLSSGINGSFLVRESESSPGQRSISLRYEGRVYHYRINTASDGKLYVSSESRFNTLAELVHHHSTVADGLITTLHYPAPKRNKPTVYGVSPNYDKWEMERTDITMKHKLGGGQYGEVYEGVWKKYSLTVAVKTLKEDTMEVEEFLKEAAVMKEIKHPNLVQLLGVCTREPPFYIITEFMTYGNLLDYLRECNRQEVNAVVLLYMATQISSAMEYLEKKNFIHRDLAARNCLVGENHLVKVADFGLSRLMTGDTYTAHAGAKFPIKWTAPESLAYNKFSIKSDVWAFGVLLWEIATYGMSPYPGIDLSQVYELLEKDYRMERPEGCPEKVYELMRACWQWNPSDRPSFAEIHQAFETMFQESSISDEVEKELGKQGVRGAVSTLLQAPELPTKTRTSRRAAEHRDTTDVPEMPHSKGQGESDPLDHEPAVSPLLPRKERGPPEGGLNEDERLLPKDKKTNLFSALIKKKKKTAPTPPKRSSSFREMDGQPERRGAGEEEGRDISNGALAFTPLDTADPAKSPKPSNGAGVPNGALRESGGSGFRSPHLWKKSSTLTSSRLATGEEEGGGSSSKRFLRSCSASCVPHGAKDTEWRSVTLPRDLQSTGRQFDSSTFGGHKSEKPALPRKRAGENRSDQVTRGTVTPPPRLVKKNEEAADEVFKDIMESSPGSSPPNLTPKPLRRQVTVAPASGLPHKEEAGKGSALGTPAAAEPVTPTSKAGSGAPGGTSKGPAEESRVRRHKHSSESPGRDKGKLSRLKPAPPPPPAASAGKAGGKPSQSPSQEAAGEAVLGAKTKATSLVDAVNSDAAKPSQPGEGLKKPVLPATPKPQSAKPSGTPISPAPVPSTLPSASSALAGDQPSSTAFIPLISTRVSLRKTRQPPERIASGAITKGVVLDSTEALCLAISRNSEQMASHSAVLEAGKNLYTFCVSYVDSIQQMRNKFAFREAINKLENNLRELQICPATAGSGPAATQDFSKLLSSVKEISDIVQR

Row | Compound | ΔTm [1] [°C] | ΔTm [2] [°C] | ΔTm [3] [°C] | ΔTm [4] [°C] | ΔTm [5] [°C] | ΔTm [6] [°C] | ΔTm [7] [°C] | ΔTm [8] [°C]
1 | CC(C)(C)OC(=O)N1CCN(C(=O)n2cc(-c3ccc(OC(F)(F)F)cc3)nn2)C(Cc2ccccc2)C1 (stereo not drawn) | 0.06 | -0.12 | 0.53 | -0.73 | -0.69 | -0.4 | -1.5 | -0.53
2 | CS(=O)(=O)c1ccc(Oc2cc(F)cc(C#N)c2)c2c1C(O)C(F)C2 (stereo not drawn) | 0.53 | -2.49 | 0.01 | -0.13 | -0.04 | 0.54 | -2.47 | -0.39
3 | N#C[C@@H]1C[C@@H]2C[C@@H]2N1C(=O)[C@@H](N)C12CC3CC(CC(O)(C3)C1)C2 | 0.22 | 0.38 | 0.24 | -0.14 | -0.19 | 0.33 | -2.27 | 1.46
4 | O=C(Cc1ccccc1)c1cc(O)c(O)c([N+](=O)[O-])c1 | 0.39 | -1.83 | 0.33 | -0.3 | -0.88 | 0.35 | 0 | 1.83
5 | Cc1cc(-c2ccc3nc(C4CCOCC4)n(CCOC(F)(F)F)c3c2)cn(C)c1=O | 0.26 | 10.3 | 0.15 | 0.13 | -0.07 | -0.47 | -0.36 | -0.3
6 | CC(=O)N[C@@H](Cc1ccc(O)cc1)C(=O)N[C@H](C(=O)N[C@@H](C)C(=O)N[C@@H](CC(=O)O)C(=O)CCl)C(C)C | 0.08 | -2.91 | -0.27 | 0.22 | -1.19 | -0.01 | -1.19 | -1.17
7 | O=C(NCCCOc1ccc2[nH]c(=O)ccc2c1)N(C1CC1)[C@@H]1CCCC[C@H]1O | 0.31 | -0.85 | -0.14 | -0.05 | -0.66 | 0.1 | -2.39 | 0.02
8 | N#Cc1cc2cc(CN3CCC(Nc4ncnc5sc(CC(F)(F)F)cc45)CC3)ccc2[nH]1 | 0.42 | 1.04 | 0.06 | 1.89 | -0.5 | 0.61 | -0.57 | 1.28
9 | O=C(c1cc(O)c(O)c([N+](=O)[O-])c1)c1ccccc1F | 0.42 | -1.18 | 0.1 | 0.37 | 0.05 | 0.25 | -1.23 | 0.61
10 | C=CC(=O)Nc1cccc(-c2c[nH]cc2CN(C)CCN)c1 | 0.53 | -1.27 | 0.4 | -0.04 | -1.22 | 0.08 | -0.37 | -1.19
11 | Cc1cc(C)c(CNC(=O)c2cc(-c3ccc(N4CCN(C)CC4)nc3)cc3c2c(C)cn3C(C)C)c(=O)[nH]1 | 0.38 | -2.02 | 0.39 | 0.02 | 0 | 0.02 | -1.34 | -0.72
12 | CCN(CC)S(=O)(=O)c1cc(Nc2nccc(-c3ccnc(-c4ccc(NC(=O)NC)cc4)c3)n2)ccc1Cl | 15.6 | 0 | 0 | 0.81 | 24.1 | 0 | 0 | 0
13 | O=C(NO)c1ccc(CN2CCCc3cc(Cl)ccc32)cc1 | 0.31 | -1.3 | -0.96 | -0.07 | 0.96 | -0.12 | -0.45 | -1.53
14 | Cc1cc(/N=N/c2ccc(S(=O)(=O)NC3CCCC3)cc2)c(N)cc1O | 0.4 | 7.29 | 4.93 | 1.1 | 4.28 | 2.73 | 0.42 | 2.48
15 | Cc1c(CN2CCC(Nc3ncnc4sc(CC(F)(F)F)cc34)CC2)ccc2c1cc(C#N)n2Cc1cn[nH]c1 | 0.97 | -1.35 | -0.07 | 1.61 | 0.28 | -7.35 | -1.51 | 0.6
16 | O=C(Oc1cccc(F)c1OC(=O)c1cccc(O)c1)c1cccc(O)c1 | 0.98 | -0.67 | 0.91 | 0.57 | -0.64 | 0.41 | -0.91 | 1.67
17 | CCC[C@@H]1CNCc2c1[nH]c(=O)c(C#N)c2N1CCC2(CC1)CC2 | 0.32 | -1.86 | 0.24 | 0.29 | 0.07 | -0.21 | -0.58 | -0.85
18 | CC(C)Oc1ccc(C=O)cc1 | 0.27 | -1.93 | -0.05 | 0.18 | -0.88 | 0.02 | -1.79 | -0.93
19 | CCC(CC)N(CCN(C)C(=O)CCC(=O)O)Cc1cccc(C(=O)Nc2sc3c(c2C(=O)c2cnn(-c4ccc(Cl)c(C(F)(F)F)c4)c2)CCC(C)(C)C3)c1 | -0.27 | 1.72 | -0.99 | -8.05 | -4.31 | -1.59 | -8.72 | 1.42
20 | CCCCN(Cc1ccc(C(=O)NO)cc1)C(=O)Nc1ccccc1 | 0.74 | -1.81 | 0.54 | 0.26 | -0.89 | 0.25 | -0.07 | -1.23
21 | Cc1ncsc1-c1ccc([C@H](C)NC(=O)[C@@H]2C[C@@H](O)CN2C(=O)[C@@H](NC(=O)COCCCOCCNC(=O)C[C@@H]2N=C(c3ccc(Cl)cc3)c3c(sc(C)c3C)-n3c(C)nnc32)C(C)(C)C)cc1 | -0.44 | 7 | -3.66 | 0.48 | 0 | 0 | 0 | -3.36
